Laboratory results published in PubChem BioAssay AID624040 (The Scripps Research Institute Molecular Screening Center, 2012).
Where “and” joins values, the source holds several entries; their conditions need not be identical. Equal entries are not always repeated. The whole screen tested about 360,000 compounds, of which about 2,100 (0.58%) were called active.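 How the source made its calls: active means inhibition above a per-plate cutoff, the mean of that plate's test compounds plus 3 SD (cut at about 27% in these data); inactive means the rest.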 This excerpt belongs to a sample that is enriched for actives. A structure can be active in one record and inactive in another.

What follows are compounds tested against Muscarinic acetylcholine receptor M5 (Homo sapiens) (UniProt P08912) (assay: human M5 muscarinic receptor antagonists, primary screen, CHO cells, Fluo-8 calcium fluorescence (AID 624040;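 further: 0% = acetylcholine EC80 with DMSO and 100% = DMSO without agonist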)). Details: CHO-hM5 cells, ACh EC80, at 3 µM, stronger effect = higher value.
Muscarinic acetylcholine receptor M5 (Homo sapiens), sequence (P08912 whole entry, looked up): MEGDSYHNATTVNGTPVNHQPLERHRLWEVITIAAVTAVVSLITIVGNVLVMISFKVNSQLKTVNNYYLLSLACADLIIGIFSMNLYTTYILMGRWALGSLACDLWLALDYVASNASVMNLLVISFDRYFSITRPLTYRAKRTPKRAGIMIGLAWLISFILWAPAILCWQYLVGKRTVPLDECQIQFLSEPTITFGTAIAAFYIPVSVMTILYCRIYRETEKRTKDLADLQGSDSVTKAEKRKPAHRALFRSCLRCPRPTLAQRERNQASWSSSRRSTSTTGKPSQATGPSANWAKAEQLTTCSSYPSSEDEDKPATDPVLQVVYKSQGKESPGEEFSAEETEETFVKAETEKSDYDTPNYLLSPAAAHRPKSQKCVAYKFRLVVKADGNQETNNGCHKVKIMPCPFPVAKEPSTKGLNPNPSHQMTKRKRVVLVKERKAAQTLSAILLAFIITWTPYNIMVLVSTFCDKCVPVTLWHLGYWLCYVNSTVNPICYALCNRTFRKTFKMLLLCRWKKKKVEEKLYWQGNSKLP

Structure (SMILES)	inhibition
CC1C(=O)NC(=O)C1c1ccccc1 (configuration not stated)	5.64% (inactive)
O=c1[nH]c2ccccc2n1C1CCN(CCOc2ccccc2)CC1	8.05% (inactive)
CN(Cc1cn(Cc2ccc(C(F)(F)F)cc2)nn1)C1CN(Cc2cn(Cc3ccc(C(F)(F)F)cc3)nn2)S(=O)(=O)C1 (configuration not stated)	28.6% (active)
COc1ccc(CN(C)C(=O)Cc2c[nH]c3ccccc23)c(OC)c1OC	1.21% (inactive)
CN(C)CC/C=C1\c2ccccc2CSc2ccccc21	99.1% (active)
O=C(COC(=O)c1ccc(N2CCCC2=O)cc1)c1ccc(OC(F)F)cc1	6.05% (inactive)
N#CCCN(C(=S)Nc1ccc(Cl)c(Cl)c1)C1CCCCC1	24.6% (inactive)
CCN1CCN(C(=O)/C=C\C(=O)O)CC1	2.54% (inactive)
COc1ccc(CC(=O)NC2CCSc3ccccc32)cc1OC (configuration not stated)	17.6% (inactive)
CCN(CC(=O)Nc1ccccc1C(=O)NC1CC1)Cc1cccs1	-5.91% (inactive)
CC1(C)Cc2nc3sc4c(SCC(=O)NC(c5ccccc5)c5ccccc5)ncnc4c3cc2CO1	-8.35% (inactive)
Cc1ccc(N2CC(C(=O)NCCS(=O)(=O)N3CCN(c4ccccc4)CC3)CC2=O)cc1 (configuration not stated)	8.26% (inactive)
COc1cc(OC)c(OC)cc1CN1CCN(C(=O)c2cccc3ccccc23)CC1	4.24% (inactive)
O=C(Nc1ccc(Cl)cn1)c1ccccc1-c1ccccc1	10.9% (inactive)
CCOc1ccc(N2C(=O)CC(N(CCc3ccc(OC)c(OC)c3)C(=S)Nc3ccccc3)C2=O)cc1 (configuration not stated)	30.8% (active)
CCC(C)(C)NC(=O)c1cc([N+](=O)[O-])ccc1N1CCCCC1	6.53% (inactive)
CCN1/C(=C\c2ccc3ccccc3[n+]2CC)Sc2cc(C)ccc21	48.1% (active)
Cc1cccc(C)c1NC(=O)C(c1ccc(C(F)(F)F)cc1)n1c(=O)c(-c2ccco2)nc2ccccc21 (configuration not stated)	-5.75% (inactive)
CCOC(=O)C(CO)NC(=O)C1(NC(C)=O)CCCC1 (configuration not stated)	5.55% (inactive)
COc1ccc(S(=O)(=O)N(C)CC(=O)NCCCN2CCOCC2)cc1Cl	8.37% (inactive)
CSc1ncccc1C(=O)OCC(=O)N1CCOCC1	-6.57% (inactive)
Cc1ccc(NC(=O)c2sccc2C)cc1[N+](=O)[O-]	10.3% (inactive)
CCC(C(=O)NC1CCCC1)N(C(=O)c1snc(C(N)=O)c1N)c1ccc2c(c1)OCCO2 (configuration not stated)	-5.82% (inactive)
O=C(CCc1nnc2ccc(NCc3ccccc3Cl)nn12)NCC1CCN(C2CCCC2)C1 (configuration not stated)	1.64% (inactive)
CN(Cc1cccnc1)C(=O)c1cc(COc2ccc3ncccc3c2)on1	42.6% (active)

Structure (SMILES)	inhibition
CSc1cccc(NC(=S)N(C(C)C)C(C)c2ccccn2)c1 (configuration not stated)	4.26% (inactive)
Cc1cccc(N2CCN(S(=O)(=O)c3ccc(-c4cc(C)no4)s3)CC2C)c1 (configuration not stated)	-1.63% (inactive)
CCCC(=O)N1CCC1(C)C(=O)Nc1ccc(-n2cncn2)cc1 (configuration not stated)	-3.91% (inactive)
CC(C)c1ccc2oc(=O)cc(CN3CCN(Cc4ccccc4)CC3)c2c1	27.9% (active)
CCCCC(=O)NNC(=S)NC(=O)C(c1ccccc1)c1ccccc1	28.1% (active)
CCN(CC)CCC(c1ccc2c(c1)OCO2)c1c(OC)cc(OC)c2c(-c3ccccc3)cc(=O)oc12 (configuration not stated)	7.48% (inactive)
CC[C@@H](C)[C@@H]1CN([C@@H](C)CN2CCC[C@H]2CN2C(N)=NC[C@H]2C(C)C)C(=N)N1CCc1ccc(Cl)c(Cl)c1	-2.75% (inactive)
CC(=O)c1ccc(S(=O)(=O)N(C)CCCC(=O)N(C)Cc2ccccc2F)cc1	-0.62% (inactive)
O=C(NC(=S)Nc1ccc(Cl)cc1Cl)C1CC1	6.51% (inactive)
CC(C)c1nnc(NC(=O)C2CCCN2S(=O)(=O)c2ccc(Cl)cc2)s1 (configuration not stated)	-0.86% (inactive)
COc1ccccc1CNc1nc(Nc2ccccc2Cl)c2sccc2n1	11.1% (inactive)
CCCCN(CCCC)CCNC(=O)CN1C(=O)COc2ccc(S(=O)(=O)N3CCOCC3)cc21	-0.51% (inactive)
O=C(NNS(=O)(=O)c1ccc(Cl)cc1)C1CCN(Cc2ccccc2)CC1	40.5% (active)
Cc1ccc(NC(=O)CN(C)CC(=O)Nc2cccc(F)c2)cc1[N+](=O)[O-]	35.5% (active)
COc1ccc(C(=O)Oc2ccc(-c3nnco3)cc2)cc1S(=O)(=O)N1CCOCC1	15.9% (inactive)
O=C(Nc1ccc(Cl)cn1)Nc1cccs1	31.8% (active)
CC(=O)Nc1cccc(-c2ccnc3c2CC(C)(C(=O)NCc2ccccc2)O3)c1 (configuration not stated)	-11.6% (inactive)
C=CCC1(CC=C)CCCN1C(=O)c1cc(COc2ccc(-n3cncn3)cc2)on1	41.9% (active)
CC(C)C(=O)Nc1ccc2c3c(cccc13)CC2	-8.88% (inactive)
CCN(CC)c1ccc(NC(=O)CN2CCN(c3ccccn3)CC2)cc1	1.09% (inactive)
COC(=O)CN(C(=S)Nc1ccc(Cl)cc1)C1CC(=O)N(c2ccc(OC)cc2)C1=O (configuration not stated)	11.6% (inactive)
O=[N+]([O-])c1c(NCCO)cc(Sc2nc3ccccc3s2)c2nonc12	29.2% (active)
O=C(NCc1ccccc1)C1CCCN(c2nc3ccsc3c(=O)s2)C1 (configuration not stated)	-8.79% (inactive)
COc1ccccc1NS(=O)(=O)c1ccc(C)c(C(=O)NCC(c2ccco2)N(C)C)c1 (configuration not stated)	6.64% (inactive)
CCO[C@H]1OC(C(=O)O)=C[C@@H](C2CCCCC2)[C@@H]1CCCO	9.63% (inactive)

Structure (SMILES)	inhibition
O=S(=O)(Nc1ccc(O)c2ccccc12)c1ccc(OC(F)(F)F)cc1	7.68% (inactive)
O=C(COC(=O)c1cccnc1Cl)Nc1ccc(S(=O)(=O)N2CCOCC2)cc1	13.3% (inactive)
CCCNC(=O)N1CCN(C(=O)NCCC)CC1	8.13% (inactive)
CCC(=O)N1CCN=C1SCc1ccc(F)cc1	5.93% (inactive)
O=C(CSc1nnc(-c2c[nH]c3ccccc23)n1-c1ccc(F)cc1)NCc1ccco1	-3.75% (inactive)
FC(F)(F)Oc1ccccc1C(c1nnnn1C1CCCCC1)N1CCN(C/C=C/c2ccccc2)CC1 (configuration not stated)	-11.2% (inactive)
CO/N=C(\C(=O)N[C@@H]1C(=O)N2C(C(=O)O)=C(COC(C)=O)CS[C@H]12)c1csc(N)n1 (stereo in doubt)	0.17% (inactive) and 51.3% (active) and 30.6% (active)
CC(=O)Nc1ccc(S(=O)(=O)NCC(=O)OCc2cc(=O)oc3ccc4ccccc4c23)cc1	0.62% (inactive)
CN(C)C1=NC[C@H](Cc2ccccc2)N1CCc1ccc(F)cc1	2.48% (inactive)
CCOC(=O)N1CCC(NC(=O)Cn2cc3c(n2)CCCCC3)CC1	0.05% (inactive)
CN/C(=C\[N+](=O)[O-])NCCSCc1csc(CN(C)C)n1	4.23% (inactive)
O=C1C(Cl)=C(Oc2ccccc2)C(=O)c2ccccc21	30.4% (active)
COc1ccc(C(CNC(=O)c2cccc(S(=O)(=O)Nc3ccc(Br)cc3)c2)N(C)C)cc1 (configuration not stated)	5.55% (inactive)
CN(CC#CCC(c1ccccc1)c1ccccc1)C(C)(C)C	56.4% (active)
CCOc1ccc(NC(=O)CSc2nc3ccccc3c(=O)n2Cc2cccs2)cc1	8.62% (inactive)
CC(C)(C)C(=O)/C(C#N)=C/c1ccc(O)cc1	4.34% (inactive)
O=C(OCc1nnc(-c2ccccc2)o1)c1ccc2c(c1)C(=O)N(CCc1ccccc1)C2=O	5.45% (inactive)
O=C(c1ccc(F)cc1)N1CCC(C(=O)N2CCN(S(=O)(=O)c3ccccc3Br)CC2)CC1	4.21% (inactive)
CN(C)c1ccc(NC(=S)N(CCc2ccccc2)C2CC(=O)N(c3c(Cl)cccc3Cl)C2=O)cc1 (configuration not stated)	-4.62% (inactive)
COc1ccc(CCNc2cc(C)nc3c(-c4ccc(Cl)cc4)c(C)nn23)cc1OC	0.85% (inactive)
N#C/C(=C\c1ccc(N2CCOCC2)o1)C(=O)N1CCOCC1	0.08% (inactive)
COc1ccc(-c2cc(C(=O)N(C)Cc3ccc(OC)c(OC)c3OC)c3ccccc3n2)cc1OC	29.8% (active)
CSCCC(NC(=O)COc1ccccc1)C(=O)Nc1ccc(C)cc1 (configuration not stated)	0.42% (inactive)
O=C(NCc1ccccc1)C1=C[C@@H](C2CCCCC2)C[C@@H](OCc2ccc(CO)cc2)O1	15.6% (inactive)
CCC(C)(C)NC(=O)CN(C(=O)CCC(=O)Nc1cc(C)ccn1)c1ccc2c(c1)OCCO2	-0.46% (inactive)

Structure (SMILES)	inhibition
CSCCC(C(=O)NC1=NCCS1)N1C(=O)c2ccccc2C1=O (configuration not stated)	6.62% (inactive)
Cc1ccc(C(=O)C[n+]2cc(-c3ccccc3)n3c2CCCCC3)cc1	4.95% (inactive) and 0.73% (inactive)
Cc1ccc(C(=O)N2CCCc3ccccc32)c(Cl)c1	16.7% (inactive)
CCCCC(C(=O)NC(C)(C)C)N(Cc1ccccc1)C(=O)c1snc(C(N)=O)c1N (configuration not stated)	-2.14% (inactive)
COC(=O)c1ccccc1NC(=O)CN(Cc1ccccc1)S(C)(=O)=O	-12.2% (inactive)
Cc1ccn2c(=O)c(C(=O)NCCC3=CCCCC3)c(O)nc2c1	2.86% (inactive)
COc1ccccc1C(CNC(=O)c1cccc(NS(=O)(=O)c2ccc(Br)cc2)c1)N(C)C (configuration not stated)	93.8% (active)
CCN(CC)S(=O)(=O)c1ccc(N(C)CCc2ccc(OC)c(OC)c2)nc1	3.43% (inactive)
CC(Sc1nnc(CNC(=O)c2ccccc2F)n1C)C(=O)Nc1nccs1 (configuration not stated)	5.11% (inactive)
O=C(COC(=O)c1cc(-c2cccs2)nn1-c1ccccc1)Nc1cc([N+](=O)[O-])ccc1Cl	1.74% (inactive)
COc1cccc(OC)c1C(=O)Nc1c(C(=O)N2CCN(c3ccccn3)CC2)oc2ccccc12	9.59% (inactive)
O=C(O)C(c1ccccc1)C1(O)CCCCC1 (configuration not stated)	-13.2% (inactive)
CC(=O)N1CC(C)c2scc(C)[n+]2-c2ccccc21 (configuration not stated)	-1.76% (inactive)
O=S(=O)(Nc1ccc(OC(F)(F)F)cc1)c1cccc2nonc12	3.29% (inactive)
C#CCO[C@@H]1C[C@H](n2cnc3c(=O)[nH]c(NC(=O)C(C)C)nc32)O[C@@H]1CO	9.77% (inactive)
Cc1ccc(-c2noc(CNC(=O)c3ccoc3C)n2)cc1	12.7% (inactive)
COC(=O)c1ccccc1NC(=O)CN(Cc1ccc(Cl)cc1)S(C)(=O)=O	5.2% (inactive)
CCn1ncc(CNC(=O)C2(C)CC2(Br)Br)c1C (configuration not stated)	4.36% (inactive)
CSCCC(NS(=O)(=O)c1ccc(C)cc1)C(=O)NCCc1c[nH]c2ccccc12 (configuration not stated)	2.39% (inactive)
CCCCCc1c(Cc2ccccc2)ncn1CCc1ccccc1OC	30.2% (active)
C#CC(CCN1CCCCC1)(OC)c1ccccc1 (configuration not stated)	30.6% (active)
O=C(NCC(=O)N1CCC2(CC1)NCCc1[nH]cnc12)c1ccc(Br)cc1	-15.5% (inactive)
